Results as given in PubChem BioAssay (NCI).
Compounds without any hit were thinned out: in the full panel of roughly 83,000, 20% have a hit.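 Results are percent growth after 48 hours of single-concentration exposure. 100 means growth as in untreated cells, lower positive values show inhibition; negative values down to -100 show cell death.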 Active and inactive are the calls of the source. The calls were made as follows: active = growth percent below 10; inactive = the rest.

system: OVCAR-8 ovarian; test: NCI-60 one-dose screen, 48 h (100 = growth as untreated, 0 = no growth, -100 = all killed); conditions: 10 µM unless noted

| SMILES | growth |
| --- | --- |
| CCCCNc1ccc2c3c(cccc13)C(=O)N(c1cccc(-c3nn(-c4ccccc4)cc3-c3nc4ccccc4s3)c1)C2=O | 107% (inactive) |
| COc1ccc(-c2cc(-c3cc(OC)c(OC)c(OC)c3)[nH]c(=O)c2C#N)cc1 | 13.4% (inactive) |
| COc1cc(C2CC(c3ccc(Cl)cc3)=Nc3c(N)nc(N)nc3N2)ccc1Oc1nc(Nc2ccc(F)cc2)nc(N(C)C)n1 (configuration not stated) | 65% (inactive) |
| O=C(O)CC1S/C(=N/N=C/c2nc3ccccc3s2)NC1=O (configuration not stated) | 98.5% (inactive) |
| Cc1ccc(S(=O)(=O)N(CCn2ccnc2[N+](=O)[O-])CCn2ccnc2[N+](=O)[O-])cc1 | 101% (inactive) |
| N#CCc1nnc(NC(=O)c2ccc(-n3c(=O)[nH]c4ccccc4c3=O)cc2)s1 | 100% (inactive) |
| O=C(N/N=C/c1ccc(Br)o1)c1[nH]c2ccc(Br)cc2c1-c1ccccc1 | -35.9% (active) |
| COc1ccc(N=Nc2c(N)nn3c(-c4ccc([N+](=O)[O-])cc4)ccnc23)cc1 | 107% (inactive) |
| Cn1cc(-c2cc(N)n3nc(-c4c[nH]c5ccc(Cl)cc45)cc3n2)c2cc(Br)cnc21 | -60.1% (active) |
| CN1C(=O)C2(C(C#N)=C(c3ccc(Cl)cc3)Nc3c2c(-c2ccccc2)nn3-c2ccccc2)c2ccccc21 (configuration not stated) | 98.5% (inactive) |
| Cc1nn(-c2ccccc2)c2nc(C)n(C(=O)N/N=C/c3ccccc3)c(=O)c12 | 101% (inactive) |
| CN1CCN(CCS(=O)(=O)Nc2cc(-c3ccc4ncnc(Nc5ccc(F)c(Cl)c5)c4c3)cnc2Cl)CC1 | 22.4% (inactive) |
